Reference: PubChem BioAssay (EPA / NIEHS)
Activity calls are given as the source filed them. How the source made its calls: active means hit-call score of the fitted dose curve at least 0.9, where 1 is the maximum; inactive means score below 0.9.

Key:
Settings in all cases: mRNA level, 48 h; actives raise or lower the signal
[1] = read-out: Lipase C (LIPC), LIPC (gene 3990); test: LTEA_HepaRG_LIPC: Life Technologies and Expression Analysis (LTEA) Assay for Lipase C (LIPC) using HepaRG (AID 2283514)
Procedure, shortened: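 Read-out is LIPC transcript level by TaqMan qRT-PCR, normalized to three housekeeping genes, after 48 h chemical treatment of human HepaRG liver cells. Curves span eight concentrations topping at 100 uM; activity in either direction scored relative to 0.5% DMSO.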

[2] = read-out: Lipoprotein lipase (LPL), LPL (gene 4023); test: LTEA_HepaRG_LPL: Life Technologies and Expression Analysis (LTEA) Assay for Lipoprotein lipase (LPL) using HepaRG (AID 2283515)
Procedure, shortened: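 Read-out is LPL transcript level by qRT-PCR, normalized to three housekeeping genes and fitted bidirectionally against the DMSO control. Human HepaRG cells received chemicals for 48 h at up to 100 uM.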

[3] = read-out: MicroRNA 122 (MIR122), gene 406906; test: LTEA_HepaRG_MIR122: Life Technologies and Expression Analysis (LTEA) Assay for MicroRNA 122 (MIR122) using HepaRG (AID 2283516); further: the transcript read is the microRNA miR-122
Procedure, shortened: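 Differentiated human HepaRG cells in serum-free induction medium exposed 48 h to 8 half-log concentrations from 100 uM in 0.5% DMSO, duplicate. MIR122 quantified by Fluidigm TaqMan qRT-PCR, normalised to ACTB, GAPDH, POLR2A; fold change fitted bidirectionally versus DMSO.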

[4] = read-out: matrix metalloproteinase-10 (MMP10), MMP10 (gene 4319); test: LTEA_HepaRG_MMP10: Life Technologies and Expression Analysis (LTEA) Assay for matrix metalloproteinase-10 (MMP10) using HepaRG (AID 2283517)
Procedure, shortened: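 Gain or loss of MMP10 mRNA is fitted relative to the 0.5% DMSO vehicle. The human hepatic line HepaRG receives a 48-hour serum-free exposure, in duplicate, with a maximum concentration of 100 uM.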

MYC, MYC (gene 4609) = test: LTEA_HepaRG_MYC: Life Technologies and Expression Analysis (LTEA) Assay for MYC using HepaRG (AID 2283518)
Procedure, shortened: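 MYC transcript changes, up or down relative to 0.5% DMSO, from TaqMan qRT-PCR normalized to three housekeeping genes. Human HepaRG cultures received chemicals for 48 h at eight half-log concentrations up to 100 uM, in duplicate.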

[5] = read-out: matrix metalloproteinase-3 (MMP3), MMP3 (gene 4314); test: LTEA_HepaRG_MMP3: Life Technologies and Expression Analysis (LTEA) Assay for matrix metalloproteinase-3 (MMP3) using HepaRG (AID 2283519)
Procedure, shortened: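 HepaRG, human; 48 h dosing, 8 conc. (max 100 uM, half-log), duplicate, 0.5% DMSO. Readout: MMP3 transcript by Fluidigm TaqMan qRT-PCR, ACTB/GAPDH/POLR2A-normalised. Gain or loss fitted vs DMSO.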

[6] = read-out: Nuclear factor NF-kappa-B p105 subunit (Homo sapiens) (UniProt P19838); test: LTEA_HepaRG_NFKB1: Life Technologies and Expression Analysis (LTEA) Assay for Nuclear Factor Kappa B Subunit 1 (NFKB1) using HepaRG (AID 2283521)
Procedure, shortened: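 Differentiated human HepaRG cells in serum-free induction medium with 0.5% DMSO were exposed for 48 h to eight half-log concentrations, top 100 uM, in duplicate. NFKB1 mRNA measured by Fluidigm TaqMan qRT-PCR, normalised to ACTB, GAPDH and POLR2A; bidirectional fit versus DMSO.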

[7] = read-out: Protein phosphatase 2A (PPP2R4), PTPA (gene 5524); test: LTEA_HepaRG_PPP2R4: Life Technologies and Expression Analysis (LTEA) Assay for Protein phosphatase 2A (PPP2R4) using HepaRG (AID 2283522)
Procedure, shortened: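 Differentiated human HepaRG cells in serum-free induction medium were exposed 48 h to 8 concentrations (top 100 µM, half-log steps, duplicate) in 0.5% DMSO. PPP2R4 mRNA was measured by TaqMan qRT-PCR, normalised to ACTB, GAPDH and POLR2A, and fitted bidirectionally versus DMSO.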

[8] = read-out: Phosphatase and tensin (PTEN), PTEN (gene 5728); test: LTEA_HepaRG_PTEN: Life Technologies and Expression Analysis (LTEA) Assay for Phosphatase and tensin (PTEN) using HepaRG (AID 2283523)
Procedure, shortened: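 Read-out is PTEN transcript level by multiplexed TaqMan qRT-PCR after 48 h chemical treatment of human HepaRG cultures in serum-free induction medium. Concentrations spanned 100 uM downward in half-log steps, 0.5% DMSO throughout; activity fitted in both directions against vehicle.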

[9] = read-out: solute carrier (SLC22A1), SLC22A1 (gene 6580); test: LTEA_HepaRG_SLC22A1: Life Technologies and Expression Analysis (LTEA) Assay for solute carrier (SLC22A1) using HepaRG (AID 2283524)
Procedure, shortened: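 HepaRG (human liver line), 48 h dosing in serum-free induction medium; 8 conc., half-log down from 100 uM, 0.5% DMSO vehicle, duplicates. Endpoint: SLC22A1 mRNA, qRT-PCR, housekeeping-normalized; gain/loss fit vs DMSO.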

[10] = read-out: Pyruvate Dehydrogenase Kinase 4 (PDK4), PDK4 (gene 5166); test: LTEA_HepaRG_PDK4: Life Technologies and Expression Analysis (LTEA) Assay for Pyruvate Dehydrogenase Kinase 4 (PDK4) using HepaRG (AID 2283525)
Procedure, shortened: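 In this multiplexed human HepaRG expression assay, cells are treated 48 h with test chemicals across an eight-point range starting at 100 uM. PDK4 mRNA changes, normalized to ACTB/GAPDH/POLR2A, are fitted in both directions relative to vehicle.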

[11] = read-out: NAD(P)H dehydrogenase [quinone] 1 (NQO1), NQO1 (gene 1728); test: LTEA_HepaRG_NQO1: Life Technologies and Expression Analysis (LTEA) Assay for NAD(P)H dehydrogenase [quinone] 1 (NQO1) using HepaRG (AID 2283526)
Procedure, shortened: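 Differentiated human HepaRG cells in serum-free induction medium, dosed in duplicate for 48 h at 8 half-log concentrations up to 100 uM in 0.5% DMSO. NQO1 mRNA by qRT-PCR normalized to ACTB, GAPDH, POLR2A; bidirectional fit versus DMSO baseline.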

[12] = read-out: succinate dehydrogenase complex iron sulfur subunit B (SDHB), SDHB (gene 6390); test: LTEA_HepaRG_SDHB: Life Technologies and Expression Analysis (LTEA) Assay for succinate dehydrogenase complex iron sulfur subunit B (SDHB) using HepaRG (AID 2283528)
Procedure, shortened: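 HepaRG cells (~100,000/well, plated 48 h) exposed in duplicate for 48 h in serum-free induction medium to 8-point half-log series from 100 uM in 0.5% DMSO; mRNA by qRT-PCR normalised to ACTB, GAPDH, POLR2A; bidirectional fit versus DMSO.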

[13] = read-out: Signal transducer and activator of transcription 3 (Homo sapiens) (UniProt P40763); test: LTEA_HepaRG_STAT3: Life Technologies and Expression Analysis (LTEA) Assay for Signal transducer and activator of transcription (STAT3) using HepaRG (AID 2283529)
Procedure, shortened: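 Read-out is STAT3 mRNA level by qRT-PCR, normalized to three housekeeping genes, in human HepaRG liver cells treated for 48 h. Concentrations ran from 100 uM downward in half-log steps; curves were fitted for gain or loss relative to 0.5% DMSO.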

[14] = read-out: solute carrier (SLCO1B1), SLCO1B1 (gene 10599); test: LTEA_HepaRG_SLCO1B1: Life Technologies and Expression Analysis (LTEA) Assay for solute carrier (SLCO1B1) using HepaRG (AID 2283530)
Procedure, shortened: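 SLCO1B1 transcript levels were quantified by TaqMan qRT-PCR using three housekeeping genes for normalization. This followed 48 h chemical exposure (100 uM top, half-log, 8 points, 0.5% DMSO) of HepaRG liver cells, with gain or loss fitted relative to DMSO.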

[15] = read-out: sulfotransferase 2A1 (SULT2A1), SULT2A1 (gene 6822); test: LTEA_HepaRG_SULT2A1: Life Technologies and Expression Analysis (LTEA) Assay for sulfotransferase 2A1 (SULT2A1) using HepaRG (AID 2283531)
Procedure, shortened: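 Expression change of SULT2A1, by qRT-PCR with three housekeeping-gene normalization, was scored bidirectionally versus DMSO. Cells: differentiated HepaRG, dosed in duplicate for 48 h across 8 points, highest 100 µM, half-log dilution, 0.5% DMSO.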

[16] = read-out: Transforming Growth Factor (TGFB1), TGFB1 (gene 7040); test: LTEA_HepaRG_TGFB1: Life Technologies and Expression Analysis (LTEA) Assay for Transforming Growth Factor (TGFB1) Transporter using HepaRG (AID 2283533)
Procedure, shortened: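 TGFB1 transcript measured by qRT-PCR with normalisation to three housekeeping genes (ACTB, GAPDH, POLR2A); human HepaRG line treated in duplicate for 48 hr with an 8-point series topping at 100 uM, 0.5% DMSO vehicle, bidirectionally fitted.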

[17] = read-out: Paternally Expressed 10 (PEG10), PEG10 (gene 23089); test: LTEA_HepaRG_PEG10: Life Technologies and Expression Analysis (LTEA) Assay for Paternally Expressed 10 (PEG10) using HepaRG (AID 2283520)
Procedure, shortened: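 Differentiated HepaRG cells exposed 48 h in serum-free induction medium to eight half-log concentrations topping at 100 uM, 0.5% DMSO, in duplicate. PEG10 mRNA quantified by TaqMan qRT-PCR, normalized to ACTB, GAPDH and POLR2A; bidirectional fit versus DMSO.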

[18] = read-out: Transforming Growth Factor (TGFA), TGFA (gene 7039); test: LTEA_HepaRG_TGFA: Life Technologies and Expression Analysis (LTEA) Assay for Transforming Growth Factor (TGFA) using HepaRG (AID 2283532)
Procedure, shortened: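 HepaRG (human liver line), 48 h exposure, 8 conc. half-log down from 100 uM, 0.5% DMSO vehicle, duplicates; serum-free induction medium. TGFA mRNA by TaqMan qRT-PCR, ACTB/GAPDH/POLR2A normalization; gain/loss fit vs DMSO.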

Measured: AC50

Sequence of Signal transducer and activator of transcription 3 (Homo sapiens) (P40763 whole entry, looked up): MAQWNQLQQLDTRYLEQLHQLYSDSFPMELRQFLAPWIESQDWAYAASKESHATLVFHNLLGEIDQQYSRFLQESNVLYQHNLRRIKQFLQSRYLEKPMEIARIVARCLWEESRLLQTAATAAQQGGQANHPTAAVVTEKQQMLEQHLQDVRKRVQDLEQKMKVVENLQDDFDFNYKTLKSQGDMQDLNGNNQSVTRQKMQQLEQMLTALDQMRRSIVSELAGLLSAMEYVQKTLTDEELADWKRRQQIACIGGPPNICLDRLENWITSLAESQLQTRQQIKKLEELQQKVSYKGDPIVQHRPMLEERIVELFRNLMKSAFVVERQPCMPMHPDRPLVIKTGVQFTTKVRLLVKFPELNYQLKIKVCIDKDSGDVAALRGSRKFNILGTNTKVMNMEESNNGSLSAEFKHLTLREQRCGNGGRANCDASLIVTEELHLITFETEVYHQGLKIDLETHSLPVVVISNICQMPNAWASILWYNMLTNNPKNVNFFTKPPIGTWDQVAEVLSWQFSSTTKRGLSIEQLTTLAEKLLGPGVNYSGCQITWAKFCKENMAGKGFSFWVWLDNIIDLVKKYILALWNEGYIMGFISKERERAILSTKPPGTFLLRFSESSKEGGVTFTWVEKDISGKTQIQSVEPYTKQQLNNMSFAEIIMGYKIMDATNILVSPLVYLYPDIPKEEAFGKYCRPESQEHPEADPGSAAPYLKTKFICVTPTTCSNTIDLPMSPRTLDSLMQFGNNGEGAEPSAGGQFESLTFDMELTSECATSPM
Sequence of Nuclear factor NF-kappa-B p105 subunit (Homo sapiens) (P19838 whole entry, looked up): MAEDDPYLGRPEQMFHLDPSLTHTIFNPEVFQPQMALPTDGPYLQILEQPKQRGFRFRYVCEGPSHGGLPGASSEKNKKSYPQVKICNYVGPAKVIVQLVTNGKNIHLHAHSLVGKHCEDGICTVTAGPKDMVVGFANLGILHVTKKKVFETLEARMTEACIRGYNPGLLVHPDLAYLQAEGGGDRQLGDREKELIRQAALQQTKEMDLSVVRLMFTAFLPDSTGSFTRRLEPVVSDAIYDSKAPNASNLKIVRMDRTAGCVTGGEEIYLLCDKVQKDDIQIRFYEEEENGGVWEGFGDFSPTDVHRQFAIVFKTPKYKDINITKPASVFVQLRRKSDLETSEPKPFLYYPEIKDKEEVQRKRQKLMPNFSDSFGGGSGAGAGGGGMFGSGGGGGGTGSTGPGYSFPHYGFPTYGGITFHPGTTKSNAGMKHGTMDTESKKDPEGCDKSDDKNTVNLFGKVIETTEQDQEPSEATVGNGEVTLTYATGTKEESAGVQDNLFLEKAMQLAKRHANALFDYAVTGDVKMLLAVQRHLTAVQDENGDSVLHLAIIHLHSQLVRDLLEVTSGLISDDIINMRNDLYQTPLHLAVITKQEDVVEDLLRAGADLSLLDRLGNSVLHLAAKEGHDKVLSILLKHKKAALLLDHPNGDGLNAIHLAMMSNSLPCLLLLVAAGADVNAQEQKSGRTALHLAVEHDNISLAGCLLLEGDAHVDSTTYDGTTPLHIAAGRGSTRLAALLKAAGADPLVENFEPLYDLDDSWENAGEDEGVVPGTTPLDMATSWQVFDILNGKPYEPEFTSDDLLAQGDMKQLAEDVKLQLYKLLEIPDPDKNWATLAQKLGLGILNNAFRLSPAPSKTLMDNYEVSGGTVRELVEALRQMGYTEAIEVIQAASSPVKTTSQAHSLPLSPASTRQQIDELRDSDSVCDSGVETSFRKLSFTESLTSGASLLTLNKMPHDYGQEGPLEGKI

CC(C)Oc1cc(-n2nc(C(C)(C)C)oc2=O)c(Cl)cc1Cl
active: [1] 50 µM | [2] 85.5 µM | [3] 50 µM | MYC, MYC (gene 4609) 89.1 µM | [9] 42.8 µM | [10] 11.6 µM | [15] 80.9 µM
not listed: [17] | [18]
inactive: all other assays above

CCCC1COC(Cn2cncn2)(c2ccc(Cl)cc2Cl)O1 (stereo not drawn)
inactive: [6] | [7] | [8] | [12] | [13]
active: [1] 35.8 µM | [2] 27.8 µM | [3] 49.5 µM | [4] 77.8 µM | MYC, MYC (gene 4609) 35.4 µM | [5] 89.4 µM | [17] 15 µM | [9] 40.5 µM | [10] 12.3 µM | [11] 50 µM | [14] 62.8 µM | [15] 59 µM | [16] 27.3 µM

CCc1nn(C)c(C(=O)NCc2ccc(C(C)(C)C)cc2)c1Cl
active: [1] 0.58 µM | [2] 2.22 µM | [3] 1.85 µM | [4] 26.5 µM | MYC, MYC (gene 4609) 5.39 µM | [8] 50 µM | [9] 4.52 µM | [10] 0.723 µM | [11] 50 µM | [14] 31.3 µM | [15] 26.8 µM | [18] 16.4 µM | [16] 50 µM
inactive: [5] | [6] | [7] | [12] | [13]
